Glyco luc inh = increase of ERlucT glycosylation luciferase signal, primary screen, N-linked glycosylation inhibitor project, D54 ERlucT cells, luminescence, set 2; D54 ERlucT glycosylation luciferase reporter, 24 h; percent of 100 nM tunicamycin response; reporter increase, % at 12.5 µM; hit rate 0.23% among 360,000;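 active = mean luciferase reporter signal, scaled so untreated is 0 and the glycosylation-blocking control 100, at or above a set limit in every replicate; inconclusive = mean reaches the limit but not every replicate does; inactive = mean below the limit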;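 also: luciferase carries N-glycosylation sites so blocking glycosylation raises the light; 0% = median of neutral control wells and 100% = median of 100 nM tunicamycin wells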
Wnt bcat act = Wnt/beta-catenin pathway activators, primary screen, cell-based, plate reader, single point. activation, % at 9.35 µM. AID 743398, 2014. hit rate 1.2% among 300,000. Wnt/beta-catenin reporter cell assay, activator; in the data active = activation above about 30%, passing the limit was not always enough; inconclusive = no clear call, values can overlap the other calls;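 also: 0% = neutral control wells and 100% = positive control wells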
MITF act = activators of MITF-driven TRPM1 promoter reporter, primary screen, cell-based, SK-MEL-5, luciferase, single point | SK-MEL-5 TRPM1-promoter luciferase, 24 h; % of positive control, neutral wells = 0 | activation, % at 12.5 µM | hit rate 0.75% among 300,000 | AID 588334, 2011;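 active = mean activation of at least 80% with every replicate also reaching 80%; inconclusive = mean reaches 80% but some replicate falls short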;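 also: 0% = neutral control wells and 100% = parthenolide positive control wells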
esBAF inh = Bmi1 luciferase reporter increase in mESCs, primary screen, esBAF inhibitor project, mouse ES cells, Bmi1 luciferase knock-in, single point | hit rate 2% among 350,000 | AID 602393, 2012 | reporter increase, % at 12.5 µM | 24 h; 100% = twice the neutral-well signal; in the data active = activation above about 40%; inconclusive = no clear call, values can overlap the other calls;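 also: 0% = median of the plate's neutral control wells and 100% = double that signal; a rise in the Bmi1 reporter signal indicates esBAF inhibition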
Vif inh = HIV Vif self-association inhibitors, primary screen, imaging, HEK293T, single point; HEK293T cells, Vif self-association by quenched fluorescence, 24 h; inhibition, % at 7.49 µM; hit rate 0.35% among 340,000; in the data active = inhibition above about 50%, passing the limit was not always enough; inconclusive = no clear call, values can overlap the other calls; inactive = below about 31%
PvdQ inh = P. aeruginosa PvdQ acylase inhibitors, primary screen, biochemical, fluorescence, plate reader and imaging, single point. PvdQ acylase [Pseudomonas aeruginosa LESB58]. purified PvdQ acylase. inhibition, % at 10 µM. hit rate 0.063% among 340,000. AID 488965, 2010; in the data active = inhibition above about 30%, passing the limit was not always enough; inconclusive = no clear call, values can overlap the other calls;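 also: 0% = vehicle neutral wells and 100% = reference inhibitor wells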
An asterisk follows results filed as active; ? = inconclusive; · = no result given. Compounds with a hit are over-represented: about 2.9% of the library has one in this group of screens.

SMILES	Glyco luc inh	Wnt bcat act	MITF act	esBAF inh	Vif inh	PvdQ inh
CCN1CCN(c2ccc(NC(=O)c3ccco3)cc2)CC1	-3.3	15.8	86.0*	·	-2.0	-5.8
CCN(CC)c1ccc2cc(C(=O)Nc3ccccn3)c(=O)oc2c1	-10.5	27.3	10.3	48.7*	-0.7	-33.6
O=C(Nc1cccc(-c2nc3ccccc3s2)c1)c1ccc2c(c1)OCO2	0.7	0.5	7.2	5.1	14.4	-8.2
CC=Cc1ccc2n(c1=O)C[C@@H]1[C@@H](CO)[C@H](C(=O)Nc3ccccc3)N(CC3CC3)[C@H]21 (mixture of isomers)	·	·	·	7.6	·	·
O=C(Nc1nnc(Cc2ccccc2)s1)c1ccco1	0.0	25.0	48.5	46.2*	9.5	0.8
Cc1ccc(C(=O)Nc2ccc3c(c2)OCO3)cc1Cl	-9.3	46.2*	86.7*	39.2	-11.5	-7.2
CC(C)NC(=O)N(C)C[C@@H]1OCCCC[C@@H](C)Oc2ccc(NC(=O)Nc3ccc(F)cc3)cc2C(=O)N([C@@H](C)CO)C[C@H]1C	·	·	·	4.4	·	·
COc1ccc(-c2nc3ccccc3s2)cc1NC(C)=O	-3.9	36.0*	67.7	38.9	-12.3	8.5
CCC(=O)N(C)C[C@@H]1Oc2cc(-c3cncnc3)ccc2S(=O)(=O)N([C@@H](C)CO)C[C@H]1C	·	·	·	2.3	·	·
COc1ccc2c(ccc[n+]2CC(=O)c2ccccc2)c1	1.1	-1.9	-17.1	2.3	3.5	-7.7
CC(C)Sc1nnc(NC(=O)C2CC2)s1	0.6	3.1	27.2	13.6	3.1	-18.1
O=C1CNC(=S)N1c1nc(-c2ccccc2)cs1	-0.7	50.3*	87.8*	·	4.0	-5.1
CN1C(=O)c2cc(NC(=O)Cc3cccs3)ccc2OC[C@H]2O[C@H](CC(=O)NCC3CC3)CC[C@H]21	·	·	·	0.0	·	·
Cc1ccc(C2/C(=C(\O)c3cnn(-c4ccccc4)c3C)C(=O)C(=O)N2CCN(C)C)o1 (stereo unspecified)	-2.5	-1.7	·	48.3*	7.1	-13.9
COC(=O)c1ccc2c(=O)n(Cc3ccco3)c(SCC(=O)Nc3cc(C)on3)nc2c1	62.0*	-16.8	-38.0	·	53.3*	-11.2
O=C(COC(=O)/C=C/c1cccc(Br)c1)NC1CCCCC1	-0.9	1.4	-2.4	-4.3	36.5	2.6
CCCN1C[C@@H](C)[C@H](OC)CN(C)C(=O)c2cc(NC(=O)COC)ccc2OC[C@@H]1C	·	·	·	-0.2	·	·
Cc1noc(C)c1S(=O)(=O)N(C)C[C@@H]1OCCCC[C@@H](C)Oc2ccc(NC(=O)c3ccccc3)cc2C(=O)N([C@@H](C)CO)C[C@H]1C	·	·	·	7.5	·	·
FC(F)c1nc2ccccc2[nH]1	0.7	0.1	-1.7	-4.2	11.9	4.2
CCN(CC)c1ccc2cc(C=O)c(=O)oc2c1	1.7	5.8	1.2	-2.7	·	1.6
NC(=O)C1CCN(c2nc(-c3ccccc3C(F)(F)F)cs2)CC1	2.7	14.0	75.4	68.0*	-4.8	-9.4
CC(C)(C)c1cc(C(=O)NNC(=O)Nc2ccccc2)n(Cc2ccccc2)n1	1.8	-3.8	-4.8	-3.2	13.6	6.9
C[C@H]1CCCCO[C@H](CN(C)C(=O)Nc2ccc(C(F)(F)F)cc2)[C@@H](C)CN([C@@H](C)CO)C(=O)c2cc(NC(=O)C3CCCCC3)ccc2O1	·	·	·	2.5	·	·
Cc1ccc(N(CC(=O)NCc2ccc3c(c2)OCO3)C(=O)c2csnn2)cc1	0.6	2.4	13.8	6.7	10.3	14.6
c1cncc(-c2noc(CC3CCCCC3)n2)c1	-5.2	·	66.0	42.0*	·	5.7
SMILES	Glyco luc inh	Wnt bcat act	MITF act	esBAF inh	Vif inh	PvdQ inh
O=C(C[C@@H]1CC[C@H](NC(=O)c2cccc(F)c2)[C@@H](CO)O1)Nc1nccs1	·	·	·	4.9	·	·
O=C(c1cc2ccccc2o1)N1CCN(Cc2nc3ccccc3s2)CC1	-0.7	1.6	·	44.8*	21.8	·
O=c1cc(-c2ccccc2)[nH]n1-c1nc2ccccc2[nH]1	40.8*	·	-13.1	·	4.3	-8.3
Cc1ccccc1Cn1ccc(NC(=O)c2cc3ncc(Br)cn3n2)n1	2.0	0.2	-9.5	-15.1	1.4	-4.7
O=C1C=C(c2ccccc2)OC2(CCCC2)O1	-3.5	3.5	·	-2.7	-7.1	-0.3
COc1ccc(C(NC(=O)CNC(C)=O)C(=O)Nc2ccc3c(c2)OCCO3)cc1 (stereo unspecified)	-0.5	0.2	-5.0	-0.2	50.8*	-19.2
CC(C)(C)c1cc(C(=O)NCc2cc(F)cc3c2OCOC3)n(Cc2ccccc2)n1	-0.5	0.2	·	50.1*	-5.9	-13.8
Cc1cc(NCCN2CCOCC2)c2ccc3ccccc3c2n1	38.4*	57.1*	20.0	·	1.4	2.4
CC(=O)Nc1ccc(NC(=O)c2oc3cc(C)c(C)cc3c2C)cc1	-5.0	-2.2	11.3	2.7	15.0	13.4
c1cc2cc(-c3c(-c4ccc5c(c4)OCO5)noc3-c3ccsc3)ccc2[nH]1	-1.2	32.9*	41.9	54.9*	8.1	-15.0
COc1ccc(/C=N\NC(=O)c2ccccc2OC)cc1COc1ccccc1C	1.6	0.8	14.0	2.4	-2.6	-9.8
CCOC(=O)c1sc(NC(=O)Nc2ccccc2)cc1C	-10.6	?	105.1*	·	3.4	-4.2
CCOC(=O)Cc1csc(NC(=O)c2ccc(C)cc2)n1	0.8	2.4	18.8	·	-4.2	-12.7
CCN(CC)C(=S)SCC(=O)Nc1ccc(F)cc1	-4.0	·	6.1	·	-9.5	5.1
CC1(C)Cc2c(cnn2-c2ccc(F)cc2)C(NC(=O)CCN2CCCC2=O)C1 (stereo unspecified)	1.1	17.4	26.0	44.5*	-6.7	-11.3
CC(C)CC#Cc1ccc2c(c1)O[C@@H](CN(C)C(=O)c1cccnc1)[C@@H](C)CN([C@H](C)CO)S2(=O)=O	·	·	·	0.1	·	·
O=C(c1cc2cc(Br)ccc2o1)N1CCCC1	-1.2	7.0	16.3	38.6*	2.4	-5.5
O=c1c2ccccc2nc2ccc(N3CCOCC3)nn12	·	?	46.4	·	·	7.4
Cc1ccc(S(=O)(=O)/N=C(/Nc2ccc(O)c(C(=O)O)c2)c2ccccc2)cc1	1.2	56.6*	-1.9	0.4	41.6	-15.9
COc1ccc(NC(=O)N(C)C[C@H]2Oc3ccc(NC(=O)c4ccncc4)cc3CC(=O)N([C@H](C)CO)C[C@H]2C)cc1	·	·	·	2.5	·	·
CCOc1ccc2nc(N3CCOCC3)nc(C)c2c1	-4.0	·	98.8*	33.7	7.0	-9.5

Assay outcomes: PubChem, Broad Institute
